The text below walks through data of PubChem BioAssay (NCATS).

Results filed as inconclusive are left out. Where a call stands in place of a potency, no number is given. Active and inactive are the calls of the source. Calls come from the whole dose curve; as a rule, active = well fitted inhibition curve with a large enough effect; inconclusive = small, poorly fitted or top-dose-only effect; inactive = flat fitted curve, though single readings scatter.

Sequence of Voltage-gated inwardly rectifying potassium channel KCNH2 (Homo sapiens) (Q12809 whole entry, looked up): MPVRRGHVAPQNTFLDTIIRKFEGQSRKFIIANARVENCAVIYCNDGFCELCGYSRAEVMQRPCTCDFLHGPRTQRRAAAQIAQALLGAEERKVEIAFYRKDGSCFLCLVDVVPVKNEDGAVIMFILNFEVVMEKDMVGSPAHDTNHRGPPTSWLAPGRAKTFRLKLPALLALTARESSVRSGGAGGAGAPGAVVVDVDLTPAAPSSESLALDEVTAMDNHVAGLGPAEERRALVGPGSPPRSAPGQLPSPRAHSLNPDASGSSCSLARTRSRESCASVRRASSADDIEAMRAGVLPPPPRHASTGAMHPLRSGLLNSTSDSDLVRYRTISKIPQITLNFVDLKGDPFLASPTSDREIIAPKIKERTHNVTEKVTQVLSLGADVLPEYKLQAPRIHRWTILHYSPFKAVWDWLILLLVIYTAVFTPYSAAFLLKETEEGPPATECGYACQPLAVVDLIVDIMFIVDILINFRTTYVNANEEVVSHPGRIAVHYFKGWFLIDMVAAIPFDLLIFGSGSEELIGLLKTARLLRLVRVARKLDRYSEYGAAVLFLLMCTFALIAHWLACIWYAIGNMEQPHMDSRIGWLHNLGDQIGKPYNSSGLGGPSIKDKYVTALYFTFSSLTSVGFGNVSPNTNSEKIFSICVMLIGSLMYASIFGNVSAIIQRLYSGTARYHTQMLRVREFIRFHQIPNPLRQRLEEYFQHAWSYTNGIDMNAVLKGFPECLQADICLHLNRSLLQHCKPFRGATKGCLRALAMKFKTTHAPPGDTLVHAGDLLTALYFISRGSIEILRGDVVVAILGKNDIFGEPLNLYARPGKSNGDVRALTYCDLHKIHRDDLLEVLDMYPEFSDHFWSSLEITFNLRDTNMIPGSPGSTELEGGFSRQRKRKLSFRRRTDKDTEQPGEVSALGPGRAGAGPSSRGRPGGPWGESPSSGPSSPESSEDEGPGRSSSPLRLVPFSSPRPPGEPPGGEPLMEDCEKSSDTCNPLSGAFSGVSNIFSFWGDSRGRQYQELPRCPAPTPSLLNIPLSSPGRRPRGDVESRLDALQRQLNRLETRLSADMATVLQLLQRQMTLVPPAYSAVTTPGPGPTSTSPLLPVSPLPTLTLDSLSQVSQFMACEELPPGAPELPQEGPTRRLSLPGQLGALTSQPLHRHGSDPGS

The experiment concerns the target Voltage-gated inwardly rectifying potassium channel KCNH2 (Homo sapiens) (UniProt Q12809). The experiment can be described thus: qHTS Assay for Small Molecule Inhibitors of the Human hERG Channel Activity (AID 588834).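 Note: top concentration of the series differs between compounds; lower thallium flux fluorescence means stronger hERG block; nearly all actives have a fitted effect of over 50% in size.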 The following applies: U2OS BacMam hERG, FluxOR thallium flux fluorescence; series mostly up to 46.1 µM. The gist of the method: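 Thallium-flux (FluxOR) read-out on FDSS: fluorescence read 10 s before and 2 min after stimulation buffer. hERG-BacMam-transduced U2OS cells, compound exposure about 10 min. AC50 by standard Hill equation.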
Consider `CC(=O)N(CC(O)CN(C(C)=O)c1c(I)c(C(=O)NCC(O)CO)c(I)c(C(=O)NCC(O)CO)c1I)c1c(I)c(C(=O)NCC(O)CO)c(I)c(C(=O)NCC(O)CO)c1I` (centres undefined), for which the Potency result was “inactive”.

As to `CCOC(=O)OC(C)OC(=O)[C@@H]1N2C(=O)[C@@H](NC(=O)[C@H](N)c3ccccc3)[C@H]2SC1(C)C` (some centres undefined), the Potency result was “inactive”.

On to `CC1(c2ccccc2)OC(C(=O)O)=CC1=O` (centres undefined), for which the Potency entry was “inactive”.

With `O=C(/C=C/c1ccc(O)c(O)c1)O[C@@H]1C[C@@](OC(=O)/C=C/c2ccc(O)c(O)c2)(C(=O)O)C[C@@H](O)[C@@H]1O`, the Potency result was “inactive”.

Take `CO[C@@]1(NC(=O)C(C(=O)O)c2ccc(O)cc2)C(=O)N2C(C(=O)O)=C(CSc3nnnn3C)CO[C@@H]21` (some centres undefined): the Potency result is “inactive”.

`NC(=O)N[C@@H](CCC(=O)O)C(=O)O`: the Potency result is “inactive”.

Turning to `OCCN1C[C@H](O)[C@@H](O)[C@H](O)[C@H]1CO`, the Potency result was “inactive”.

As to `CC(=O)OCC(=O)[C@@]1(O)CC[C@H]2[C@@H]3CCC4=CC(=O)C=C[C@]4(C)[C@@]3(F)[C@@H](O)C[C@@]21C`, the Potency entry is “inactive”.

`CC(=O)N[C@H]1[C@H]([C@H](O)[C@H](O)CO)OC(C(=O)O)=C[C@@H]1N=C(N)N`: the Potency entry was “inactive”.

With `CC(=O)N1C[C@H](O)C[C@H]1C(=O)O`, the Potency result was “inactive”.

Consider `CC1(C)S[C@@H]2[C@H](N=CN3CCCCCC3)C(=O)N2[C@H]1C(=O)O`, for which the Potency entry was “inactive”.

For the compound `CN1CC(=O)NC1=N`, the Potency result is “inactive”.

As for `CN[C@@H]1[C@H](O)[C@H](NC)[C@H]2O[C@@]3(O)C(=O)C[C@@H](C)O[C@H]3O[C@@H]2[C@H]1O`, the Potency entry was “inactive”.

For the compound `CCCNC(C)C(=O)Nc1c(C)csc1C(=O)OC` (centres undefined), the Potency entry is “inactive”.
